These results are taken from PubChem BioAssay (Tox21).

Results filed as inconclusive are left out. Entries that show only a call come without a potency. Activity calls are given as the source filed them. The call rests on the fitted dose curve; in most records, active means well fitted inhibition curve with a large enough effect in the signal ratio in the repeat runs, with a control signal flat; inconclusive means weak or mixed curves, or effect the other way; inactive means flat fitted curve, though single readings scatter; the % refers to the signal ratio.

Chain of D(2) dopamine receptor (Homo sapiens) (P14416 whole entry, looked up): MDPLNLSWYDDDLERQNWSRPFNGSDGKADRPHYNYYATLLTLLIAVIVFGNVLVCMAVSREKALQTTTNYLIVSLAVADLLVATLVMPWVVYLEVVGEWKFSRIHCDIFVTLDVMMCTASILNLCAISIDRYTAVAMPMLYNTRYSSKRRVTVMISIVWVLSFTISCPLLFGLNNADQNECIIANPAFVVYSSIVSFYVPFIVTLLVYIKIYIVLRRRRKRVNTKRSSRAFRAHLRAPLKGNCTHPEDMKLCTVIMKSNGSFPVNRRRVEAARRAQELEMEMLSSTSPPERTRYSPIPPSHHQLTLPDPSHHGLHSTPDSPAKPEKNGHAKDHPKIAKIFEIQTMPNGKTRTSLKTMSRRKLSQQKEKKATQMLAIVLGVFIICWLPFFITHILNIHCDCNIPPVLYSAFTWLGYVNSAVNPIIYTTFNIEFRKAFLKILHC

For this test, the target named is D(2) dopamine receptor (Homo sapiens) (UniProt P14416). In words: Dopamine D2 receptor (DRD2) small molecule antagonists, cell-based qHTS assay (AID 1963595). To be noted: HEK293-DRD2 cAMP HTRF antagonist mode; series mostly up to 92.4 µM. An excerpt:
National Center for Advancing Translational Sciences [NCATS]
Division of Preclinical Innovation [DPI]
U.S. Environmental Protection Agency [EPA]
National Institutes of Environmental Health Sciences [NIEHS]
National Toxicology Program [NTP]
U.S. Food and Drug Administration [FDA]
DRD2 is the D2 subtype of the dopamine receptor, which is coupled to Gi subtype of G protein-coupled receptor. This G protein-coupled receptor inhibits adenylyl cyclase activity. The DRD2-HEK293 cell line stably expressing D2 dopamine receptor can be used for screening agonists and antagonists of interactions between D2 and its ligands. The Hek293-DRD2 cAMP assay is based on HTRF technology. It measures changes of cAMP accumulation in response to Gi coupled GPCR activation or inhibition.
Tox21 Assay Protocol Summary:
DRD2-Hek293 cells were dispensed at 600 cells/3uL/well in 1536-well white plates using a Multidrop Dispenser. After the assay plates were incubated at a 37 C/5% CO2 incubator for 24 h, 1 uL of Ro20-1724 at final concentration of 0.1 mM was transferred to the assay plate by a Flying Reagent Dispenser. Following Ro20-1724 addition, 23 nL of compound dissolved in DMSO, positive controls or DMSO only was added to the assay plates via Wako pintool station. The assay plates were incubated at room temperature for 10 min. Next, 1 uL of mixture of NKH477 (final concentration at 200 nM) and quinpirole (final concentration at 12 nM) was added into the plates. After the assay plates were incubated at room temperature for an additional 30 min, 2.5 ul/well of cAMP-d2 and 2.5 ul/well of anti-cAMP-cryptate were added respectively into the assay plates using a Flying Reagent Dispenser. The plates were incubated at room temperature for 1 h. The fluorescence intensity in the plates was measured at 340 nm excitation and 665 & 620 nm emission by an Envision plate reader.
With `CC(=O)OCC(=O)Nc1cc(C#N)cc(NC(=O)COC(C)=O)c1Cl`, the Potency result was “inactive”. The value for `O=C(O)C1CCC(C(=O)O)CC1` (stereo not given) was “inactive”; that for `CC(CN1c2ccccc2Sc2ccccc21)N(C)C` (stereo not given) was “inactive”; that for `COCCOCCOCCOCCOCCO` was “inactive”. The value for `C=CCCCCCCCCC(=O)OCCCC` was “inactive”; that for `c1cnc2cc3c(cc2n1)C1CNCC3C1` was “inactive”; that for `COc1ccc(NC(C)=O)cc1` was “inactive”. The value for `Cc1cccc(N(C)C)c1` was “inactive”; that for `CO[C@@H]1[C@@H](O[C@@H]2O[C@H](C)[C@@H](O[C@H]3C[C@@](C)(O)[C@@H](O)[C@H](C)O3)[C@H](N(C)C)[C@H]2O)[C@@H](CC=O)C[C@@H](C)[C@@H](O[C@@H]2CC[C@H](N(C)C)[C@@H](C)O2)/C=C/C=C/C[C@@H](C)OC(=O)C[C@H]1OC(C)=O` was “inactive”; that for `CC(C)(c1cc(Br)c(O)c(Br)c1)c1cc(Br)c(O)c(Br)c1` was “inactive”. For `C=CCCC=C`, the Potency result is “inactive”. The value for `CC(C)(C)c1nnc(NS(=O)(=O)c2ccc(N)cc2)s1` was “inactive”; that for `CC1(C)C(=O)N(Br)C(=O)N1Cl` was “inactive”; that for `O[C@@H]([C@H](O)[C@H](O)CBr)[C@H](O)CBr` was “inactive”. Take `Cc1ccccc1S(=O)(=O)O`: the Potency entry was “inactive”. The value for `NCCOCCN` was “inactive”. The value for `CC(N)CN` (stereo not given) was “inactive”; that for `Oc1ccc(O)c2c(O)cccc12` was “inactive”; that for `O=C(O)[C@H](O)[C@@H](O)[C@H](O[C@@H]1O[C@H](CO)[C@H](O)[C@H](O)[C@H]1O)[C@H](O)CO` was “inactive”.

Regarding `Cc1cc(C)c(C(=O)O)c(C)c1`, the Potency result was “inactive”. The value for `O=C(O)CSCC(=O)NC1CCSC1=O` (stereo not given) was “inactive”.

Turning to `O=C(O)c1ccccc1C(c1ccc(O)cc1)c1ccc(O)cc1`, the Potency entry is “inactive”. On to `CCCCCCCCS`, for which the Potency result was “inactive”. Turning to `FC(F)(F)/C(=N\OCC1OCCO1)c1ccc(Cl)cc1`, the Potency result is “inactive”. Regarding `CCCCCC(C)=O`, the Potency result was “inactive”.

As for `CCCCCCOC(=O)c1ccccc1O`, the Potency entry was “inactive”. In the case of `c1coc(CNc2ncnc3nc[nH]c23)c1`, the Potency result is “inactive”.

Turning to `CC[C@H](C)[C@H](N)C(=O)O`, the Potency result was “inactive”. The value for `CN/C(=C\[N+](=O)[O-])NCCSCc1ccc(CN(C)C)o1` was “inactive”; that for `C=C(C)C(=O)OCCC[Si](Cl)(Cl)Cl` was “inactive”; that for `NNS(=O)(=O)c1ccc(Oc2ccc(S(=O)(=O)NN)cc2)cc1` was “inactive”. `Nc1ccccc1S(=O)(=O)O`: the Potency result was “inactive”.

As to `CC(=O)OCc1ccccc1`, the Potency result is “inactive”.

In the case of `NCc1cccc(CN)c1`, the Potency entry was “inactive”. As to `CCCCOCCOCCOCCCC`, the Potency entry is “inactive”. The value for `Cc1[nH]cnc1-c1ccc(Cl)cc1` was “inactive”. For the molecule `CC(C)(CCC(=O)O)C(=O)O`, the Potency entry is “inactive”. For `CC(COCCO)OCCO` (stereo not given), the Potency result was “inactive”. The value for `c1ccc2cnccc2c1` was “inactive”. The value for `Cc1occc1S` was “inactive”.
